How the values were obtained:
[1] = target: T1, Mitogen-activated protein kinase 12 (Homo sapiens) (UniProt P53778); settings: at 1 µM;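 further: values are averaged p38gamma kinase inhibition readings, compounds tested at 1 µM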
T1 sequence (whole entry): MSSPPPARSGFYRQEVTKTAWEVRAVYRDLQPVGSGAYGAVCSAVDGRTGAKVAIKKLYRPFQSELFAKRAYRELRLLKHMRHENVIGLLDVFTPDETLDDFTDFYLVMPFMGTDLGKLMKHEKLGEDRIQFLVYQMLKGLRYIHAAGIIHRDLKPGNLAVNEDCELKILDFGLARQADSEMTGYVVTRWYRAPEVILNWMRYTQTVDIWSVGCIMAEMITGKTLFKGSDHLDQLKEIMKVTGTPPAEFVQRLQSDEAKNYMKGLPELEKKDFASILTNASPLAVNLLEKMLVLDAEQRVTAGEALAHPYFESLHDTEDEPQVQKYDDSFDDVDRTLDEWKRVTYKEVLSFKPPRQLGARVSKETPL

[2] = target: SRSF protein kinase 1 (Homo sapiens) (UniProt Q96SB4); settings: at 0.1 µM
Chain of SRSF protein kinase 1 (Homo sapiens) (Q96SB4 whole entry, canonical isoform): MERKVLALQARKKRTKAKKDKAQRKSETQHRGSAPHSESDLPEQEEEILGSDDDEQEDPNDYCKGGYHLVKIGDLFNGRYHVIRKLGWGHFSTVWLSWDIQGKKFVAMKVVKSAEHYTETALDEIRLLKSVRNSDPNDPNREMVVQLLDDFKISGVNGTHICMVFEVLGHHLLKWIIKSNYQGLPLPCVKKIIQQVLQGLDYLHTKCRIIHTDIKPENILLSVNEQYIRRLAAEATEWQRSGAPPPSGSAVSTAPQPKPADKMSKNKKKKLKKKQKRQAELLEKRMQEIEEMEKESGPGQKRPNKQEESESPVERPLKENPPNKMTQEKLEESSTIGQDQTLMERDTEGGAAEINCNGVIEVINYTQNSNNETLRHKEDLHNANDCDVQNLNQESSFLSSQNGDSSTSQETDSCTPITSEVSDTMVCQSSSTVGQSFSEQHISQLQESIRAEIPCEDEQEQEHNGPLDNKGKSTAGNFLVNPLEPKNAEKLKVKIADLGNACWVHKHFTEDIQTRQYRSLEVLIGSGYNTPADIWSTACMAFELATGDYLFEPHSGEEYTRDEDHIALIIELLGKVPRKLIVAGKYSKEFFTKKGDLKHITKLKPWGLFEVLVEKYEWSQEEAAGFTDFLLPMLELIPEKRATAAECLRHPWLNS

[3] = target: SRSF protein kinase 1 (Homo sapiens) (UniProt Q96SB4); settings: at 1 µM
[4] = target: Phosphatidylinositol 4,5-bisphosphate 3-kinase catalytic subunit alpha isoform (Homo sapiens) (UniProt P42336); settings: at 0.1 µM
Chain of Phosphatidylinositol 4,5-bisphosphate 3-kinase catalytic subunit alpha isoform (Homo sapiens) (P42336 whole entry, canonical isoform): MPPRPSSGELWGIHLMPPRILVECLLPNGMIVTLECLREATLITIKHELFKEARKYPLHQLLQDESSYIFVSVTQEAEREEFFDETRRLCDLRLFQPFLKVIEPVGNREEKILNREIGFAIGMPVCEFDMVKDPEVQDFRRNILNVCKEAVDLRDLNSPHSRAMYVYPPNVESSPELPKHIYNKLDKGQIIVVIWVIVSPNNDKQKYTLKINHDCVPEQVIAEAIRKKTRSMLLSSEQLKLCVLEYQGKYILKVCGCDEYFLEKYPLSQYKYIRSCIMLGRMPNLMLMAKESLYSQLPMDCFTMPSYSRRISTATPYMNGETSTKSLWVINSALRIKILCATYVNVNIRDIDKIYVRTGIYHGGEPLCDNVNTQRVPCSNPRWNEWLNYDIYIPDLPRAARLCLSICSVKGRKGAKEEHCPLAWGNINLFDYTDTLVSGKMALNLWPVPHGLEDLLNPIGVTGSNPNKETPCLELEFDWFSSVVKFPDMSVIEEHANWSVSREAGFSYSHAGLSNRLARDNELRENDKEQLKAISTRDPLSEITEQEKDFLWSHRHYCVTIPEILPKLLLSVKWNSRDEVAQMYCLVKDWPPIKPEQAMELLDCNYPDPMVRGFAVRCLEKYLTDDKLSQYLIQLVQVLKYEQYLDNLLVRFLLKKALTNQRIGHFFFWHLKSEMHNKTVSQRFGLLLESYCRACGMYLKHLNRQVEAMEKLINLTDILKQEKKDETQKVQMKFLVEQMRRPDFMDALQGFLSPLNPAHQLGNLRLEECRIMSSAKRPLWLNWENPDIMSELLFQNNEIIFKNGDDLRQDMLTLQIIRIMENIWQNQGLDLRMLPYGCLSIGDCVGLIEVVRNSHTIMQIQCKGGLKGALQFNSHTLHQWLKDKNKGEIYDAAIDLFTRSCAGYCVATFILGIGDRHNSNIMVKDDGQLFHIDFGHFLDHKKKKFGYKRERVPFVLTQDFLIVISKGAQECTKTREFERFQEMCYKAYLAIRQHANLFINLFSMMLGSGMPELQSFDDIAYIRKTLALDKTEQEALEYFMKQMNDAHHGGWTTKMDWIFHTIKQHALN

[5] = target: Phosphatidylinositol 4,5-bisphosphate 3-kinase catalytic subunit alpha isoform (Homo sapiens) (UniProt P42336); settings: at 1 µM
[6] = target: T2, Phosphatidylinositol 4,5-bisphosphate 3-kinase catalytic subunit delta isoform (Homo sapiens) (UniProt O00329); settings: at 0.1 µM
T2 sequence (whole entry): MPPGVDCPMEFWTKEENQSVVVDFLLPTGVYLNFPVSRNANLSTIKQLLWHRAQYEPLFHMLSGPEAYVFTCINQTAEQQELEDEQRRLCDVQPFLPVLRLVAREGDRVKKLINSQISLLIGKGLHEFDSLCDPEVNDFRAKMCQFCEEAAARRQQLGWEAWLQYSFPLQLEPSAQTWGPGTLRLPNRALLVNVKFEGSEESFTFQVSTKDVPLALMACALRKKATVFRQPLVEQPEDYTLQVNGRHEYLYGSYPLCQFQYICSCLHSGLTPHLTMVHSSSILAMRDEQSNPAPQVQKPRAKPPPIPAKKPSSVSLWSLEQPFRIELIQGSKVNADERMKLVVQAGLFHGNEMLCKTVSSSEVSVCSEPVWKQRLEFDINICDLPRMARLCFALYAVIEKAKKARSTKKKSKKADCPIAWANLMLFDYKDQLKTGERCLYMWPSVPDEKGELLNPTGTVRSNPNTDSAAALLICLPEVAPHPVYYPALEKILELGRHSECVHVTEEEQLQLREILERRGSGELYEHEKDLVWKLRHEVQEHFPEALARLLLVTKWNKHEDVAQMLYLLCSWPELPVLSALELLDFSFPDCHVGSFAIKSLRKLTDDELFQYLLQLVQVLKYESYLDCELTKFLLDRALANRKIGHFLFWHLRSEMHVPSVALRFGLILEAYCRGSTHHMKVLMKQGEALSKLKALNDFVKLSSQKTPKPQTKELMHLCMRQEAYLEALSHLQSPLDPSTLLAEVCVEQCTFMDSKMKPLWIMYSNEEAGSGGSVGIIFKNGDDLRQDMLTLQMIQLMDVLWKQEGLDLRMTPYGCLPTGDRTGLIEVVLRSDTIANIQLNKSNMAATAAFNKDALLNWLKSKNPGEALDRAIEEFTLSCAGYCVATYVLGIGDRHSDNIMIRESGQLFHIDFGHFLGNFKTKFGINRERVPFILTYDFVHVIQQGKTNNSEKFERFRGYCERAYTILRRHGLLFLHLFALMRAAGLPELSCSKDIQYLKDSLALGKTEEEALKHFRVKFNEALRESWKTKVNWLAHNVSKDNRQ

[7] = target: T2, Phosphatidylinositol 4,5-bisphosphate 3-kinase catalytic subunit delta isoform (Homo sapiens); settings: at 1 µM
[8] = target: Phosphatidylinositol 4-kinase beta (Homo sapiens) (UniProt Q9UBF8); settings: at 0.1 µM
Chain of Phosphatidylinositol 4-kinase beta (Homo sapiens) (Q9UBF8 2-816 limits assumed): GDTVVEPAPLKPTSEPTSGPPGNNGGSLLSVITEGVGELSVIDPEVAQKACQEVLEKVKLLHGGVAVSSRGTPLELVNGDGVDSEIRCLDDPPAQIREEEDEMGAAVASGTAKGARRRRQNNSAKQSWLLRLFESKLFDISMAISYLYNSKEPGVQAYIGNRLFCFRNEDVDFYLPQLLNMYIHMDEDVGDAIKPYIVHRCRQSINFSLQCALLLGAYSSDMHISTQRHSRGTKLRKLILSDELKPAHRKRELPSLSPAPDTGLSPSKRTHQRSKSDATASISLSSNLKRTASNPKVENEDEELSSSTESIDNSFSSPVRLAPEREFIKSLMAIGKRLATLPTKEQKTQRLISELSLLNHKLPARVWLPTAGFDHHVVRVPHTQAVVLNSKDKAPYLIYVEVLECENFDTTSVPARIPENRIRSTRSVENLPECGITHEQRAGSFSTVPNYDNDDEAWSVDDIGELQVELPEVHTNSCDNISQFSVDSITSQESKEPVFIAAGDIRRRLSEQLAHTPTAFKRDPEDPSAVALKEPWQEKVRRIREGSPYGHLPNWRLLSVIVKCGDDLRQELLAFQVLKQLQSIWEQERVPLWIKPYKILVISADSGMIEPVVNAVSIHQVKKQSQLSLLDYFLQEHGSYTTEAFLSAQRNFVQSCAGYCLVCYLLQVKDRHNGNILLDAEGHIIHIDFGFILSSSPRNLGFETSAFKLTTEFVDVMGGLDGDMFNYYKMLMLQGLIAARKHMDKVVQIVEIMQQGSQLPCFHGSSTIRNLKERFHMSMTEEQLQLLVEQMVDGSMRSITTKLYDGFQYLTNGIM

[9] = target: Phosphatidylinositol 4-kinase beta (Homo sapiens) (UniProt Q9UBF8); settings: at 1 µM
[10] = target: Sphingosine kinase 1 (Homo sapiens) (UniProt Q9NYA1); settings: at 0.1 µM
Chain of Sphingosine kinase 1 (Homo sapiens) (Q9NYA1 whole entry): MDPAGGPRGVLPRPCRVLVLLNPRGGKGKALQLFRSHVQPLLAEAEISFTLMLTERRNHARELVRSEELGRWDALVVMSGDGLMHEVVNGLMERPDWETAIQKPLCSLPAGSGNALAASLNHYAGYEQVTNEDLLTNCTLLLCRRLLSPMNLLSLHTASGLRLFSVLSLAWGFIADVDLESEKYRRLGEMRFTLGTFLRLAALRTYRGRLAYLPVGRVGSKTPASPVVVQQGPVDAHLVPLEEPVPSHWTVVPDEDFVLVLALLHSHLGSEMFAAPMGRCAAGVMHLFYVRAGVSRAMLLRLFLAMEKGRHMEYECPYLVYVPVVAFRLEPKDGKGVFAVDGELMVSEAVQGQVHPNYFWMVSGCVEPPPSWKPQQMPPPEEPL

[11] = target: Sphingosine kinase 1 (Homo sapiens) (UniProt Q9NYA1); settings: at 1 µM
[12] = target: T3, Sphingosine kinase 2 (Homo sapiens) (UniProt Q9NRA0); settings: at 0.1 µM
T3 sequence (whole entry): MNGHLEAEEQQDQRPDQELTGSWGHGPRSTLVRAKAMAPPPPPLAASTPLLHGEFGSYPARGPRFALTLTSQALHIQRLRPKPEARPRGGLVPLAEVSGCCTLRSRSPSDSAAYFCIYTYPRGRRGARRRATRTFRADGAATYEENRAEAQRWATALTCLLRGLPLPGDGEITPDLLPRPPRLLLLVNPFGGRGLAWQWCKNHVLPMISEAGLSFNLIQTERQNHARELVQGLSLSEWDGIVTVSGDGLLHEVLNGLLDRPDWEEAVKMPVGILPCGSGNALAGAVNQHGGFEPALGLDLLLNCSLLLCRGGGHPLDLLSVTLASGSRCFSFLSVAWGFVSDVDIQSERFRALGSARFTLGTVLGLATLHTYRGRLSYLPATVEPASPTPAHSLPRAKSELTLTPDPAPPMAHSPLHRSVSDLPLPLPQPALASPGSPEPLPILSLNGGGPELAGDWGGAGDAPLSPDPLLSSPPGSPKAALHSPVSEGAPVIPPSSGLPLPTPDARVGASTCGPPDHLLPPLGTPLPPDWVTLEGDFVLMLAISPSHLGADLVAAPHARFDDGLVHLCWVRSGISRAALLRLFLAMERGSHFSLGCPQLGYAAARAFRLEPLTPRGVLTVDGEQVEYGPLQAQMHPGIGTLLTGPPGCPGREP

[13] = target: T3, Sphingosine kinase 2 (Homo sapiens); settings: at 1 µM
[14] = target: Casein kinase II subunit alpha (Homo sapiens) (UniProt P68400); settings: at 0.1 µM
Chain of Casein kinase II subunit alpha (Homo sapiens) (P68400 whole entry, looked up): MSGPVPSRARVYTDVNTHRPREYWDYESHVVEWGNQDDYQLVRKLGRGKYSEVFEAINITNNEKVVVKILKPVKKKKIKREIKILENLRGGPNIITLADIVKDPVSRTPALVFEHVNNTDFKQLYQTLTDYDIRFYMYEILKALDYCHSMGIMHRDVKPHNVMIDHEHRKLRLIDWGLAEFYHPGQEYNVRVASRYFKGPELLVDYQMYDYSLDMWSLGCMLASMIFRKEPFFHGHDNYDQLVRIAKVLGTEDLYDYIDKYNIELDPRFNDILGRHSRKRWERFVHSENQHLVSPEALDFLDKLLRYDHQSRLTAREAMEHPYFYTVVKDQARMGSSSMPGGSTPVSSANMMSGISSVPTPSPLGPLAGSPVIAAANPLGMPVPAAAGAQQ

[15] = target: Casein kinase II subunit alpha (Homo sapiens) (UniProt P68400); settings: at 1 µM
[16] = target: T4, Inhibitor of nuclear factor kappa-B kinase subunit alpha (Homo sapiens) (UniProt O15111); settings: at 0.1 µM
T4 sequence (whole entry): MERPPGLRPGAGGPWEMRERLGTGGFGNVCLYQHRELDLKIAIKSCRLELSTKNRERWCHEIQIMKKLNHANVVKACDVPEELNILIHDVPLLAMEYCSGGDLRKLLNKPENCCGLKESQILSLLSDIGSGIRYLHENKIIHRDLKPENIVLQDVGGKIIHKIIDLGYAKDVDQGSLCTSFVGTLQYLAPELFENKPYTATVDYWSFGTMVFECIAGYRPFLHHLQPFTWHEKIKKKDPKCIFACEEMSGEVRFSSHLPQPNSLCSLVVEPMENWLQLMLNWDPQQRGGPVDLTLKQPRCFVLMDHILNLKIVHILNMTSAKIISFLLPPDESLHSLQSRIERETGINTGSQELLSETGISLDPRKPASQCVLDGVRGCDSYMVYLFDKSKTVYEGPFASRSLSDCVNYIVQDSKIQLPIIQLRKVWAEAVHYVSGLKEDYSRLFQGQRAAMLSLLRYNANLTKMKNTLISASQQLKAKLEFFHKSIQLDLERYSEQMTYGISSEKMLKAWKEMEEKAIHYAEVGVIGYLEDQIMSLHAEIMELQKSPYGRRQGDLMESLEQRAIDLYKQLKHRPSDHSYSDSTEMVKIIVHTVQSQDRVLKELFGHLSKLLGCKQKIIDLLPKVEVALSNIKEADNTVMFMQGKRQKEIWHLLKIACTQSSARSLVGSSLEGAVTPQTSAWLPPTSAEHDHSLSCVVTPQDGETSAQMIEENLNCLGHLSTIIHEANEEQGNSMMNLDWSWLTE

[17] = target: T4, Inhibitor of nuclear factor kappa-B kinase subunit alpha (Homo sapiens); settings: at 1 µM
[18] = target: T5, Inhibitor of nuclear factor kappa-B kinase subunit beta (Homo sapiens) (UniProt O14920); settings: at 0.1 µM
T5 sequence (whole entry): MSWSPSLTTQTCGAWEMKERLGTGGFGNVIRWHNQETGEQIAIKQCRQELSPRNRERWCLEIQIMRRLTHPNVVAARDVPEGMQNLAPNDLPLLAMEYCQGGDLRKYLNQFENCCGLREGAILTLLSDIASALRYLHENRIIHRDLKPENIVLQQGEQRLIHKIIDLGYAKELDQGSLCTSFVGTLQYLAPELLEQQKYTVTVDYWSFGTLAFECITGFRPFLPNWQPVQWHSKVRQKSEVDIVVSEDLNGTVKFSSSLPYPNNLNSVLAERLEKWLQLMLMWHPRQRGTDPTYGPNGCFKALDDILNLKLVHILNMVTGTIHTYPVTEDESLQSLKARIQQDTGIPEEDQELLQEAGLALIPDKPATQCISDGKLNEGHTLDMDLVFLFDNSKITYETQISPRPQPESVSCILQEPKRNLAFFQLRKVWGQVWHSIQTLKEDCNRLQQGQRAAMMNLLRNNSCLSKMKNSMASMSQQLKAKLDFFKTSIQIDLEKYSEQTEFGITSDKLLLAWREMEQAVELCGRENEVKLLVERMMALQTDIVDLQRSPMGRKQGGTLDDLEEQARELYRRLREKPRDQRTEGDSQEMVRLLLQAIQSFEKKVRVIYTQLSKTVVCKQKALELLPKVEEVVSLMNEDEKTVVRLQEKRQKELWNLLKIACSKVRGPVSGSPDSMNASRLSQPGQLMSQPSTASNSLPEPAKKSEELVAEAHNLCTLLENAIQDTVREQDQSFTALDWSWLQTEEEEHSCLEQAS

[19] = target: T5, Inhibitor of nuclear factor kappa-B kinase subunit beta (Homo sapiens); settings: at 1 µM
[20] = target: T6, Inhibitor of nuclear factor kappa-B kinase subunit epsilon (Homo sapiens) (UniProt Q14164); settings: at 0.1 µM;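 further: mean inhibition of IKKε reported, from the GSK PKIS dataset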
T6 sequence (whole entry): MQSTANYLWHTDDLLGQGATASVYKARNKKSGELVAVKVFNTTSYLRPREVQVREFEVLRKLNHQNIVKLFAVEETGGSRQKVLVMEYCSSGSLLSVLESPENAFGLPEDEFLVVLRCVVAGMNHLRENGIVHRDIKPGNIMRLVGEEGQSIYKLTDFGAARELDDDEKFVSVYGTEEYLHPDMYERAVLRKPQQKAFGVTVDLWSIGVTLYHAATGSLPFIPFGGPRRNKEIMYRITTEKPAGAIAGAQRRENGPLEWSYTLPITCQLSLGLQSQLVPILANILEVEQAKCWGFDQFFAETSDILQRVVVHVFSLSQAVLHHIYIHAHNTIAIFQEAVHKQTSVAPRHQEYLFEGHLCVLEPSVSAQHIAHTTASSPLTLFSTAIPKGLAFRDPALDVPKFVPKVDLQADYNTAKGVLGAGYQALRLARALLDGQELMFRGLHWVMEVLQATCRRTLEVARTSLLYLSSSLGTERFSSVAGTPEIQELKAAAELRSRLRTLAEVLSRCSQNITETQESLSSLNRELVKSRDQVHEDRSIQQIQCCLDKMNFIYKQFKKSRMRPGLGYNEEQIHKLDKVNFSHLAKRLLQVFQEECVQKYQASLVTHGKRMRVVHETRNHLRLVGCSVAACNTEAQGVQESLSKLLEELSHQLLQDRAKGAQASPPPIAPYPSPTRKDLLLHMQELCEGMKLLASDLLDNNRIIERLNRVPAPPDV

SMILES | inhibition [1] [%] | inhibition [2] [%] | inhibition [3] [%] | inhibition [4] [%] | inhibition [5] [%] | inhibition [6] [%] | inhibition [7] [%] | inhibition [8] [%] | inhibition [9] [%] | inhibition [10] [%] | inhibition [11] [%] | inhibition [12] [%] | inhibition [13] [%] | inhibition [14] [%] | inhibition [15] [%] | inhibition [16] [%] | inhibition [17] [%] | inhibition [18] [%] | inhibition [19] [%] | inhibition [20] [%]
NS(=O)(=O)c1cccc(-c2cc3ccncc3cc2OCc2ccccc2)c1 | 3.69 | -1.98 | -2.89 | 4.56 | 6.5 | 2.08 | 5.47 | -1.89 | -5.37 | 0.1 | 0.02 | -1.2 | 0.96 | 1.61 | -1.22 | 8.21 | 10.9 | 7.94 | 10.7 | 4.52
c1ccc(Nc2ncc(-c3ccccc3)o2)cc1 | 5.26 | -2.25 | -2.19 | 5.87 | 6.84 | 1.87 | 4.99 | 5.07 | -3.06 | 2.26 | 5.25 | 0.84 | 7.14 | 8.1 | 4.81 | 4.42 | 6.78 | 5.92 | 7.79 | 3.13
CN(C)c1cc2c(Nc3ccc4c(cnn4Cc4ccccc4)c3)ncnc2cn1 | 1.89 | -2.31 | -3.59 | 1.32 | 1.28 | 0.82 | 3.28 | -1.83 | 7.07 | 0.08 | -2 | -0.22 | -1.13 | 1.2 | -0.12 | 3.64 | 8.41 | 3.68 | 3.14 | 3.9
O=C(Nc1ccc(Oc2ccc3[nH]c(NC(=O)c4ccco4)nc3c2)cc1)Nc1cc(C(F)(F)F)ccc1F | 3.11 | -0.3 | 5.87 | -0.31 | 0.01 | 0.36 | 2.96 | 1.45 | 1.53 | 0.3 | 6.73 | 0.7 | -0.32 | 0.08 | -0.44 | 0.68 | 5.25 | -0.61 | -1.89 | -0.79
CS(=O)(=O)CCNCc1nc(-c2ccc3ncnc(Nc4ccc(OCc5cccc(C(F)(F)F)c5)cc4)c3c2)cs1 | 2.12 | -2.46 | -3.03 | 1.85 | -0.47 | 0.76 | 3.63 | -0.59 | 0.33 | -1.19 | 1.3 | 0.09 | -0.46 | -0.05 | 1.3 | -2.52 | -0.52 | 3.26 | 1.84 | -0.33
CS(=O)(=O)Nc1cccc(-c2ccc3c(NC(=O)C4CC4)n[nH]c3c2)c1 | 0.75 | -2.53 | -4.93 | -0.25 | -0.59 | 1.13 | 4.97 | -1.63 | 4.39 | 0.08 | -0.74 | 1 | 0.16 | -2.9 | -3.51 | -2.77 | -6.36 | 8.91 | 3.62 | 2.67
